The structures appear in SMILES notation. Calls of active or inactive are those of the source.

Consider 4 molecules from PubChem BioAssay.

A short description of experiment [1]: optical density shifts of acrAB sulA E. coli – strain DRC41, OD650, 48 h, E. coli filamentation inducer project, primary screen (AID 1152).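 Also: E. coli MC1000 strain DRC41 lacking acrAB efflux pump and sulA.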 As to conditions: higher = more signal, called active from +8 up or from −8 down.
A short description of experiment [2]: probe aLefty1 binding on compound microarray – biochemical, small-molecule microarray, 635/667 nm fluorescence, primary screen (AID 1153).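 Also: score merges spot fluorescence with signal-to-noise ratio from the scanned slide images.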 Particulars: higher = more signal.
Experiment [3] in a line: plasmodial surface anion channel blockers, osmotic lysis – cell-based, P. falciparum Indochina, OD700, 1 h, primary screen (AID 1154). Particulars: P. falciparum Indochina infected RBC osmotic lysis, higher = more signal, called active from +8 up or from −8 down.
Experiment [4] in a line: plasmodial surface anion channel blockers, osmotic lysis – cell-based, P. falciparum Indochina, OD700, 2 h, primary screen (AID 1155).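 Also: lysis reports solute entry through the parasite surface anion channel PSAC.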 Particulars: P. falciparum Indochina infected erythrocytes, higher = more signal, called active from +8 up or from −8 down.
The nature of experiment [5]: changes in parasitized red cell lysis, either direction – P. falciparum Indochina, OD700, 3 h, PSAC antagonist project, primary screen (AID 1156). As to conditions: P. falciparum-infected erythrocytes, osmotic lysis, higher = more signal, called active from +8 up or from −8 down.
A short description of experiment [6]: plasmodial surface anion channel blockers, osmotic lysis – cell-based, P. falciparum Indochina, OD700, 18 h, primary screen (AID 1157). As to conditions: P. falciparum Indochina infected erythrocytes, osmotic lysis OD700, 18 h; higher = more signal, called active from +8 up or from −8 down.
A short description of experiment [7]: S6 kinase pathway phospho-S6 level changes – cell-based, A549, cytoblot, luminescence, serum-stimulated, primary screen (AID 1158).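 Also: serum-stimulated A549 lung adenocarcinoma cells; signal is phosphorylated S6 detected by cytoblot immunostaining with HRP secondary.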 Particulars: 5 h, higher = more signal.
Experiment [8] concerns the target NADPH oxidase 2 (Homo sapiens) (UniProt P04839). In words: compounds shifting NOX2 Amplex Red fluorescence – cell-based, HEK293-NOX2, PMA-stimulated, NOX inhibitor project, primary screen (AID 1159). Also: test concentration not given here. As to conditions: 45 min, higher = more signal, called active from +8 up or from −8 down.
The target in experiment [9] is NADPH oxidase 4 (Homo sapiens) (UniProt Q9NPH5). In words: compounds shifting NOX4 Amplex Red fluorescence – cell-based, HEK293-NOX4, tetracycline-induced, NOX inhibitor project, primary screen (AID 1160). As to conditions: HEK293-NOX4, Amplex Red H2O2 fluorescence, 45 min; higher = more signal, called active from +8 up or from −8 down.
Sequence of NADPH oxidase 4 (Homo sapiens) (Q9NPH5 whole entry, looked up): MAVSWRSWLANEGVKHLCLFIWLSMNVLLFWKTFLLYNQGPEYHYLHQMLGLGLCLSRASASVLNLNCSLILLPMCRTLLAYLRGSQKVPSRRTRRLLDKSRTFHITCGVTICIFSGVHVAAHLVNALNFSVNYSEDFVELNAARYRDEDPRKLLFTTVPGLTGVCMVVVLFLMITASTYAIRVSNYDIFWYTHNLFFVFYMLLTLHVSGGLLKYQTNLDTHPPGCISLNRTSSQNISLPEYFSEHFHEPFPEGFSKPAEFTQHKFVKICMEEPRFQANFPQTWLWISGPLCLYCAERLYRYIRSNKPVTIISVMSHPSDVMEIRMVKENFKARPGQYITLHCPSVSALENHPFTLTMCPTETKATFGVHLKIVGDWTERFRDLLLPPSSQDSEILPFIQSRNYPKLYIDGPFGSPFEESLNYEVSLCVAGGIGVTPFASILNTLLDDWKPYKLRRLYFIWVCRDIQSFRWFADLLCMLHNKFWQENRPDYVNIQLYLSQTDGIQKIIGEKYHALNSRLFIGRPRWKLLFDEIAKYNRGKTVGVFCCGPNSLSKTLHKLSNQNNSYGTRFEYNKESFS
Experiment [10] addresses NADPH oxidase 5 (Homo sapiens) (UniProt Q96PH1). Nature of the experiment: compounds shifting NOX5 Amplex Red fluorescence – cell-based, HEK293-NOX5, NOX inhibitor project, primary screen (AID 1161). As to conditions: HEK293-NOX5, ionomycin, 45 min, higher = more signal.
Experiment [11] can be described thus: compound effects on lung adenocarcinoma cell viability – A549, calcein-AM fluorescence, 48 h, basal, profiling panel (AID 1162). Also: test concentration not given here. Particulars: higher = more signal.
Experiment [12] is described as follows: compound effects on differentiated 3T3-L1 adipocyte viability – cell-based, 3T3-L1 adipocytes, calcein-AM fluorescence, 48 h, basal, profiling panel (AID 1163). Also: test concentration not given here. Particulars: 3T3-L1 adipocytes viability, higher = more signal.
Experiment [13] is described as follows: compound effects on hepatocellular carcinoma cell viability – HepG2, calcein-AM fluorescence, 48 h, basal, profiling panel (AID 1164). Also: test concentration not given here. As to conditions: higher = more signal.
Experiment [14] in a line: compound effects on multiple myeloma cell viability – MM1S, calcein-AM fluorescence, 48 h, basal, profiling panel (AID 1165). Also: test concentration not given here. As to conditions: higher = more signal.
The nature of experiment [15]: calcein-AM signal in unstimulated myeloma cells – cell-based, calcein-AM fluorescence, 48 h, PK04 Diversity Set, profiling panel (AID 1166).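 Also: cells grown under basal conditions without added stimulus; test concentration not given here.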 Particulars: RPMI8226 myeloma viability, higher = more signal.
Experiment [16] in a line: JC-1 mitochondrial signal, unstimulated HepG2 cells – cell-based, JC-1 fluorescence, 24 h, 100 nL compound, profiling panel (AID 1167). Also: test concentration not given here. Particulars: HepG2 mitochondrial potential, higher = more signal.
Experiment [17] in a line: JC-1 mitochondrial signal, unstimulated adipocytes – cell-based, JC-1 fluorescence, 3T3-L1 adipocytes, 24 h, 100 nL compound, profiling panel (AID 1168). Also: test concentration not given here. Particulars: JC-1 mitochondrial fluorescence, higher = more signal, called active from +8 up or from −8 down.
A short description of experiment [18]: JC-1 mitochondrial signal, unstimulated myeloma cells – cell-based, JC-1 fluorescence, RPMI8226, 24 h, 100 nL compound, profiling panel (AID 1169). Also: test concentration not given here. As to conditions: JC-1 mitochondrial potential fluorescence, higher = more signal.
The nature of experiment [19]: JC-1 mitochondrial signal, unstimulated MM1S myeloma – cell-based, JC-1 fluorescence, 24 h, 100 nL compound, profiling panel (AID 1170). Also: test concentration not given here. Particulars: MM1S mitochondrial potential, higher = more signal.
Experiment [20] is described as follows: resazurin metabolic signal in A549 cells – cell-based, resazurin fluorescence, 24 h, PK04 Diversity Set, profiling panel (AID 1171). Also: test concentration not given here. Particulars: A549 viability, higher = more signal, called active from +8 up or from −8 down. For orientation: The colour change of resazurin is a common sign of viable cells or microbes.

Sequence of NADPH oxidase 2 (Homo sapiens) (P04839 whole entry, looked up): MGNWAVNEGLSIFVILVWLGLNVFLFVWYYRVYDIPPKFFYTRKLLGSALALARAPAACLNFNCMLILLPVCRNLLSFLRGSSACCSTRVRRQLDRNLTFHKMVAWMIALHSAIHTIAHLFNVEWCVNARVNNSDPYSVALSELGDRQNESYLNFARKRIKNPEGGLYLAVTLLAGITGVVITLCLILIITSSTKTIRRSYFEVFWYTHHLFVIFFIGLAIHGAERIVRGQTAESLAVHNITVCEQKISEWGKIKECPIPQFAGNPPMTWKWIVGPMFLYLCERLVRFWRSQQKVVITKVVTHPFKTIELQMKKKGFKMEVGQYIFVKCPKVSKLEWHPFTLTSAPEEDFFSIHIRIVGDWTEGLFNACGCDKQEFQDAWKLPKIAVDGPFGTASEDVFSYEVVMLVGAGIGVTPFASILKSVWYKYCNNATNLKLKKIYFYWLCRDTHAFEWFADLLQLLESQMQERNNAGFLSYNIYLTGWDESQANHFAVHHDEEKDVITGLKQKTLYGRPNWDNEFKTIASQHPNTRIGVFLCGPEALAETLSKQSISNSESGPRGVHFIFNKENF
Sequence of NADPH oxidase 5 (Homo sapiens) (Q96PH1 whole entry, looked up): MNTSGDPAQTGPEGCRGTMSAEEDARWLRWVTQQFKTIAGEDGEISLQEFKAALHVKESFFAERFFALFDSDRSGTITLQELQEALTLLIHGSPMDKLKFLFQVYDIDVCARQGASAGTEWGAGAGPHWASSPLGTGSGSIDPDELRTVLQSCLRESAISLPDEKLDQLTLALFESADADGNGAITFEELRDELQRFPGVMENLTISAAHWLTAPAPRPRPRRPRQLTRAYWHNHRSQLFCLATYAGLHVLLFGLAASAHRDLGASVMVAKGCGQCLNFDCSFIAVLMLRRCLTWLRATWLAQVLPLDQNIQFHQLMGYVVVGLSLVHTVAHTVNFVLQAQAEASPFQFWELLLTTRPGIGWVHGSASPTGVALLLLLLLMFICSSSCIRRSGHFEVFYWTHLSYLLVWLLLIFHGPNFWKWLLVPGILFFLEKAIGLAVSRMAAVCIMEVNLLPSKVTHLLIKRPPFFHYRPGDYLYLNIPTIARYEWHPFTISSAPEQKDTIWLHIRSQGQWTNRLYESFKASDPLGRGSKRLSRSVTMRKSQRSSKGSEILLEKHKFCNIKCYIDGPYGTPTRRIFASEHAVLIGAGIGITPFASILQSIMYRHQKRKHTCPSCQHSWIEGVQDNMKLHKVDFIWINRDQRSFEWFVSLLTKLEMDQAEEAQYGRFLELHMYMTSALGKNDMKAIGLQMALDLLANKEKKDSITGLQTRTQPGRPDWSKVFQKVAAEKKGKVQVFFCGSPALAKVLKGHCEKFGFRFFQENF

As for `CC(=O)OC[C@H]1O[C@H](C#CCCCc2ccccc2)C=C[C@@H]1OC(C)=O`, the z-score was -0.802 (inactive) in experiment [1]; 3.35 (inactive) in experiment [3]; 0.23 (inactive) in [4]; -0.213 (inactive) in experiment [5]; 0.148 (inactive) in [6]; -0.0744 in experiment [7]. For the same molecule, the z-score in experiment [8] was -1.19 (inactive); in experiment [9] it was 0.903 (inactive); in [10], 0.839; in experiment [11], -0.442; in experiment [12], -0.0563; in experiment [13] it was -2.26. In addition, the z-score in [14] was -3.51; in [15], -3.61; in experiment [16] it was -1.12; in experiment [17], 0.288 (inactive); in [18], -0.861; in experiment [19], -2.26. The z-score in experiment [20] was 0.899 (inactive). Also, the composite z-score in experiment [2] was -0.0536.
Take `CC(C)(C)N1C(=O)[C@H]2[C@H]3[C@H](O)[C@H](O)CC(=NOCc4ccccc4)[C@@H]3CC[C@H]2C1=O`: the z-score in [1] was 0.831 (inactive); in experiment [3], 0.464 (inactive); in experiment [4] it was -1.53 (inactive); in [5], 0.877 (inactive); in experiment [6], -2.27 (inactive); in [7] it was 0.581. Moreover, the z-score in experiment [8] was -1.57 (inactive); in experiment [9] it was 0.413 (inactive); in experiment [10] it was 0.791; in [11] it was 0.366; in [12], 0.218; in experiment [13] it was 0.586. The z-score in experiment [14] is -0.0096; in experiment [15], 0.519; in [16], 0.858; in experiment [17], -0.249 (inactive); in [18], 0.701; in experiment [19], -1.01. The z-score in experiment [20] was -1.58 (inactive). The same molecule had a composite z-score in [2] of -0.0162.
With `CN(C)CCCNC(=O)[C@@H]1c2ccccc2C(=O)N(Cc2cc(F)cc(C(F)(F)F)c2)[C@H]1c1ccc(CO)cc1`, the z-score in experiment [1] is -0.72 (inactive); in experiment [3] it was 1.88 (inactive); in [4], 0.382 (inactive); in experiment [5], 2.38 (inactive); in experiment [6], 0.745 (inactive); in experiment [7] it was 0.269. Moreover, the z-score in [8] was 0.547 (inactive); in [9], -0.0177 (inactive); in experiment [10], -2.19; in [11] it was -0.276; in experiment [12], 0.239; in [13] it was -0.318. Moreover, the z-score in experiment [14] is 0.137; in experiment [15] it was 0.606; in experiment [16], 1.3; in experiment [17], -0.557 (inactive); in experiment [18], 0.735; in experiment [19], -0.195. For the same molecule, in experiment [20], the z-score is 0.0923 (inactive). In addition, the composite z-score in experiment [2] was -0.0818.
Consider `O=C1C[C@@H](O)[C@@H](O)[C@@H]2[C@@H]3C(=O)N(C4CCCCC4)C(=O)[C@@H]3CC[C@H]12`, for which the z-score was -0.246 (inactive) in experiment [1]; 1.27 (inactive) in [3]; 0.775 (inactive) in experiment [4]; -0.059 (inactive) in experiment [5]; 0.423 (inactive) in experiment [6]; 0.403 in experiment [7]. In addition, the z-score in [8] is -1.6 (inactive); in [9], 0.386 (inactive); in [10] it was -0.883; in [11] it was 0.18; in [12], 0.0589; in [13], 0.0702. The z-score was -0.148 in [14]; -0.189 in experiment [15]; -0.401 in experiment [16]; -0.364 (inactive) in experiment [17]; 0.0892 in [18]; -0.354 in [19]. Further, the z-score in experiment [20] is 0.386 (inactive). This molecule returned a composite z-score in [2] of -0.103.
